Counter-ions that a name gives are not always drawn. Hit rate of the full screen: of about 1,200 compounds, about 50 (4%) showed activity. No stated cut-off is given here; in the data, all actives reach 1.3 or more but so do some inactives. The full list was thinned out, with actives kept by preference.
What follows are molecules tested on Lgr5 (MarsCy1-Lgr5-EGFP, U2OS) (assay: cell-surface Lgr5 expression (SCi1 fluorescence, background-subtracted) relative to WT DMSO (fold of DMSO control); higher = more Lgr5 at the plasma membrane, active = hit call of the paper). Conditions: U2OS MarsCy1-Lgr5-EGFP stable; treatment time: overnight; 16 µM; library: Johns Hopkins Clinical Compound Library.

Row | SMILES | cell-surface Lgr5 expression
1 | NC(CCC(=O)O)C(=O)O (racemic) [DL-Glutamic acid monohydrate] | 0.692 (inactive)
2 | NC(=O)N[C@@H](CCC(=O)O)C(=O)O [Carglumic acid (N-Carbamyl-L-Glutamic Acid)] | 1.08 (inactive)
3 | C=CC(N)CCC(=O)O (stereo not drawn) [Vigabatrin] | 1.52 (active)
4 | OCc1ccccc1O[C@@H]1O[C@H](CO)[C@@H](O)[C@H](O)[C@H]1O [Salicin] | 1.17 (inactive)
5 | c1ccc(CN(CC2=NCCN2)c2ccccc2)cc1 [Antazoline phosphate salt] | 1.28 (inactive)
6 | CC(C)COCC(CN(Cc1ccccc1)c1ccccc1)N1CCCC1 (stereo not drawn) [Bepridil] | 1.31 (active)
7 | c1ccc(CN(CC2=NCCN2)c2ccccc2)cc1 [Antazoline] | 1.21 (inactive)
8 | Nc1c(Br)cc(Br)cc1CN[C@H]1CC[C@H](O)CC1 [Ambroxol hydrochloride] | 1.54 (active)
9 | O=C1OC(c2ccc(O)cc2)(c2ccc(O[C@@H]3O[C@H](C(=O)O)[C@@H](O)[C@H](O)[C@H]3O)cc2)c2ccccc21 (stereo partly drawn) [Phenolphthalein beta-D-glucuronide sodium salt] | 1 (inactive)
10 | NCCC[C@H](N)C(=O)O [L-Ornithine] | 0.718 (inactive)
11 | [K+].[OH-] [Potassium hydroxide] | 1.11 (inactive)
12 | NS(=O)(=O)c1cc2c(cc1Cl)NC(C(Cl)Cl)NS2(=O)=O (stereo not drawn) [Trichlormethiazide] | 1.44 (active)
13 | CN1C(CCl)Nc2cc(Cl)c(S(N)(=O)=O)cc2S1(=O)=O (stereo not drawn) [Methyclothiazide] | 0.905 (inactive)
14 | C=CCSCC1Nc2cc(Cl)c(S(N)(=O)=O)cc2S(=O)(=O)N1 (stereo not drawn) [Althiazide] | 1.27 (inactive)
15 | CC(C)(C)NCC(O)c1ccc(O)c(CO)c1 (stereo not drawn) [Albuterol (Salbutamol)] | 1.22 (inactive)
16 | CNC[C@H](O)c1cccc(O)c1 [L-Phenylephrine hydrochloride] | 0.598 (inactive)
17 | CNCC(O)c1ccc(OC(=O)C(C)(C)C)c(OC(=O)C(C)(C)C)c1 (stereo not drawn) [Dipivefrin HCl] | 1.42 (active)
18 | CCC(C)C(C(=O)OCC[N+](C)(CC)CC)c1ccccc1 (stereo not drawn) [Valethamate bromide] | 1.1 (inactive)
19 | CCN(CC)C(=S)S [Ditiocarb (Diethyldithiocarbamic acid sodium, thiocarb)] | 1.05 (inactive)
20 | CCN(CC)CCCC(C)Nc1ccnc2cc(Cl)ccc12 (stereo not drawn) [Chloroquine diphosphate salt] | 1.53 (inactive)
21 | O=C(OCC(O)CO)c1ccccc1Nc1ccnc2cc(Cl)ccc12 (stereo not drawn) [Glafenine] | 1.63 (active)

Row | SMILES | cell-surface Lgr5 expression
22 | CCN(CC)Cc1cc(Nc2ccnc3cc(Cl)ccc23)ccc1O [Amodiaquin] | 1.47 (inactive)
23 | CN(CCO)CC(O)Cn1cnc2c1c(=O)n(C)c(=O)n2C (stereo not drawn) [Xanthinol niacinate (Xanthinol Nicotinate)] | 1.05 (inactive)
24 | O=Cc1cc(Br)cc(Br)c1O [3,5-Dibromosalicylaldehyde] | 1.17 (inactive)
25 | CNCCCC12CCC(c3ccccc31)c1ccccc12 [Maprotiline] | 1.32 (active)
26 | CNCCCC1c2ccccc2C=Cc2ccccc21 [Protriptyline] | 0.38 (inactive)
27 | CNCCCN1c2ccccc2CCc2ccccc21 [Desipramine] | 1 (inactive)
28 | COc1cc(C2Oc3cc([C@H]4Oc5cc(O)cc(O)c5C(=O)[C@@H]4O)ccc3OC2CO)ccc1O (stereo partly drawn) [Silibinin] | 1.08 (inactive)
29 | COc1cc(C2Oc3cc([C@H]4Oc5cc(O)cc(O)c5C(=O)[C@@H]4O)ccc3OC2CO)ccc1O (stereo partly drawn) [Silibinin (Silybin)] | 1.23 (inactive)
30 | Oc1c(Cl)cc(Cl)c2cccnc12 [Chloroxine (5,7-Dichloro-8-hydroxyquinoline)] | 0.97 (inactive)
31 | Cc1c(N(C)C)c(=O)n(-c2ccccc2)n1C [Aminopyrine (4 Dimethylamino antipyrene)] | 0.932 (inactive)
32 | Cc1c(N(C)C)c(=O)n(-c2ccccc2)n1C [Aminopyrine (4-Dimethylamino-antipyrine)] | 1.14 (inactive)
33 | Cc1cc(OS(=O)(=O)O)c2ccccc2c1OS(=O)(=O)O [Menadiol disulfate disodium salt trihydrate] | 0.856 (inactive)
34 | O=C(O)c1cc(S(=O)(=O)O)ccc1O [Sulfosalicylic acid (5-Sulfosalicylic acid dihydrate)] | 1.11 (inactive)
35 | NC[C@H](O)c1ccc(O)c(O)c1 [Arterenol (Norepinephrine)] | 1.3 (active)
36 | CCC(NC(C)C)C(O)c1ccc(O)c(O)c1 (stereo not drawn) [Isoetharine mesylate] | 1.19 (inactive)
37 | CNC[C@H](O)c1ccc(O)c(O)c1 [Epinephrine] | 1.57 (inactive)
38 | NC[C@H](O)c1ccc(O)c(O)c1 [Norepinephrine] | 1.26 (inactive)
39 | Cc1ncc(CO)c(CN)c1O [Pyridoxamine dihydrochloride] | 0.999 (inactive)
40 | Cc1ncc(CO)c(CN)c1O [Pyridoxamine, Dihydrochloride] | 1.02 (inactive)
41 | CCCCc1nc(Cl)c(CO)n1Cc1ccc(-c2ccccc2-c2nnn[nH]2)cc1 [Losartan] | 0.915 (inactive)
42 | C[C@@H]1[C@H](O)[C@@H](C)/C=C/C=C/C=C/C=C/C=C/C=C/C=C/[C@H](O[C@@H]2O[C@H](C)[C@@H](O)[C@H](N)[C@@H]2O)C[C@@H]2O[C@](O)(C[C@@H](O)C[C@@H](O)[C@H](O)CC[C@@H](O)C[C@@H](O)CC(=O)O[C@H]1C)C[C@H](O)[C@H]2C(=O)O [Amphotericin B] | 0.802 (inactive)

Row | SMILES | cell-surface Lgr5 expression
43 | C[C@@H]1CCC[C@H](C)N1NC(=O)c1ccc(Cl)c(S(N)(=O)=O)c1 [Clopamide] | 1.3 (inactive)
44 | CC(=O)O[C@]1(C(C)=O)CC[C@H]2[C@@H]3C[C@H](C)C4=CC(=O)C=C[C@]4(C)[C@@]3(F)[C@@H](O)C[C@@]21C [Fluorometholone acetate] | 1.31 (active)
45 | CC(=O)OCC(=O)[C@@]12OC(C)(C)O[C@@H]1C[C@H]1[C@@H]3CCC4=CC(=O)C=C[C@]4(C)[C@@]3(F)[C@@H](O)C[C@@]12C [Triamcinolone acetonide acetate] | 1.26 (inactive)
46 | CC(=O)OCC(=O)[C@@]1(OC(C)=O)[C@@H](C)C[C@H]2[C@@H]3C[C@H](F)C4=CC(=O)C=C[C@]4(C)[C@@]3(F)[C@@H](O)C[C@@]21C [Diflorasone diacetate] | 1.67 (active)
47 | CCCC(=O)O[C@]1(C(=O)CCl)[C@H](C)C[C@@H]2[C@@H]3CCC4=CC(=O)C=C[C@]4(C)[C@]3(F)C(=O)C[C@@]21C [Clobetasone butyrate] | 1 (inactive)
48 | CC(=O)O[C@]1(C(C)=O)CC[C@H]2[C@@H]3C[C@H](C)C4=CC(=O)CC[C@]4(C)[C@H]3CC[C@@]21C [Medroxyprogesterone acetate] | 1.2 (inactive)
49 | CC(=O)OCC(=O)[C@@]12OC(C)(C)O[C@@H]1C[C@H]1[C@@H]3C[C@H](F)C4=CC(=O)C=C[C@]4(C)[C@@]3(F)[C@@H](O)C[C@@]12C [Fluocinolone acetonide 21-acetate] | 1.6 (active)
50 | CCCC(=O)O[C@]1(C(=O)COC(C)=O)CC[C@H]2[C@@H]3C[C@H](F)C4=CC(=O)C=C[C@]4(C)[C@@]3(F)[C@@H](O)C[C@@]21C | 1.57 (active)
51 | CC(=O)O[C@]1(C(C)=O)CC[C@H]2[C@@H]3C=C(Cl)C4=CC(=O)[C@@H]5C[C@@H]5[C@]4(C)[C@H]3CC[C@@]21C [Cyproterone acetate] | 1.25 (inactive)
52 | COc1cccc2c1C(=O)c1c(O)c3c(c(O)c1C2=O)C[C@@](O)(C(=O)CO)C[C@@H]3O[C@H]1C[C@H](N)[C@@H](O)[C@H](C)O1 [Epirubicin] | 1.31 (inactive)
53 | O=S(=O)([O-])[O-].[Cu+2] [Copper (II) sulfate] | 1.27 (inactive)
54 | CCN1C(=CC=Cc2ccc3ccccc3[n+]2CC)C=Cc2ccccc21 [Quinaldine blue (Pinacyanol chloride)] | 1.53 (inactive)
55 | CCCCNc1ccc(C(=O)OCCOCCOCCOCCOCCOCCOCCOCCOCCOC)cc1 [Benzonatate] | 1.08 (inactive)
56 | O=C(O)c1ccc[n+]([O-])c1 [Oxiniacic acid (nicotinic acid n-oxide)] | 0.989 (inactive)
57 | Cc1ccc(S(=O)(=O)NCl)cc1 [Chloramine-T hydrate] | 0.672 (inactive)
58 | CCC(=O)Oc1ccc(/C(CC)=C(\CC)c2ccc(OC(=O)CC)cc2)cc1 [Diethylstilbestrol dipropionate] | 0.886 (inactive)
59 | O=P(O)(O)OC1C(OP(=O)(O)O)C(OP(=O)(O)O)C(OP(=O)(O)O)C(OP(=O)(O)O)C1OP(=O)(O)O (stereo not drawn) [Phytic acid, dodecasodium salt hydrate] | 0.522 (inactive)
60 | Br.N [Ammonium bromide] | 1.09 (inactive)
61 | CC1CCC(NC(=O)N(CCCl)N=O)CC1 (stereo not drawn) [Semustine] | 1.06 (inactive)
62 | C[C@@H]1C/C=C/C=C/C=C/C=C/[C@H](O[C@@H]2O[C@H](C)[C@@H](O)[C@H](N)[C@@H]2O)C[C@@H]2O[C@](O)(C[C@@H](O)C[C@H]3O[C@@H]3/C=C/C(=O)O1)C[C@H](O)[C@H]2C(=O)O [Natamycin (Pimaricin)] | 0.845 (inactive)
63 | O=S(=O)([O-])[O-].O=S(=O)([O-])[O-].[Al+3].[Na+] [Aluminum sodium sulfate] | 0.71 (inactive)
